The sample as a whole holds a higher share of hits than the screen did.
HIV RNase H inh-1: inhibitors of HIV-1 reverse transcriptase RNase H; P04585; 65,000 compounds, 1.9% hits; RT-RNase H RNA/DNA duplex cleavage, fluorescence; inhibition, % at 10 µM; AID 565; in the data active = inhibition above about 50%
RmlCD inh mix: inhibitors of RmlC and RmlD coupled enzymes; RmlC/RmlD coupled enzyme inhibition, 384-well mixture HTS; inhibition, % at 5.5 µM; 110,000 compounds, 0.39% hits; AID 1532; in the data active = inhibition above about 30%, passing the limit was not always enough; inconclusive = no clear call, values can overlap the other calls
HIV RNase H inh-2: confirmation of HIV-1 reverse transcriptase RNase H inhibitors; shares compounds with HIV RNase H inh-1; Recombinant RT RNase H, fluorescent RNA/DNA duplex cleavage; inhibition, % at 10 µM; 1,000 compounds, 39% hits; AID 651; in the data active = inhibition above about 48%; inconclusive = no clear call, values can overlap the other calls
Starred values were filed as active, the others as inactive; ? = inconclusive; / = no result shown.

SMILES	HIV RNase H inh-1	RmlCD inh mix	HIV RNase H inh-2
COc1cccc2sc(N3CCN(c4nc5ccccc5s4)CC3)nc12	71.0*	-1.9	?
CCOC(=O)CN1C(=O)C(Sc2n[nH]c(-c3ccc(O)cc3)n2)CCc2ccccc21 (configuration not stated)	/	-11.3	/
CCOc1ccccc1NC(=O)N1CCC(NC(=O)c2cccc(C)c2)CC1	76.9*	-8.1	12.7
Cc1nn(-c2ccccc2)c2[nH]c(=O)c(CNc3ccc4c(c3)OCCO4)cc12	80.2*	3.8	10.8
COc1ccc(NC(=O)c2cc(-c3ccc(OC)c(OC)c3)on2)cc1OC	81.1*	/	32.1
COc1ccc(Cn2nnnc2C(c2cc3cc(C)ccc3[nH]c2=O)N2CCOCC2)cc1 (configuration not stated)	-18.2	5.7	/
O=Cc1ccc(O)c(O)c1	/	-12.2	/
O=C1N/C(=N/N=C/c2ccccc2)SC1(c1ccccc1)c1ccccc1	/	-6.3	/
COc1ccc(OC)c(NC(=O)Nc2cccc3ccccc23)c1	/	-7.9	/
O=C(O)C(Cc1ccccc1)N1C(=O)c2ccccc2C1=O (configuration not stated)	/	-10.4	/
Cc1[nH]nc2c1C(c1cccc(O)c1)C1=C(CC(C)(C)CC1=O)N2 (configuration not stated)	-20.4	27.6	/
COc1ccc(OCC(=O)N2CCN(S(=O)(=O)c3ccc(Cl)cc3)CC2)cc1	/	11.0	/
CCc1nc(SCC(=O)O)c(C#N)cc1C	/	-2.1	/
CCc1ccc(NCc2cc3c(C)nn(-c4ccccc4)c3[nH]c2=O)cc1	/	-4.0	/
N#Cc1c(NC(=O)CSc2ncnc3sccc23)oc(-c2ccco2)c1-c1ccco1	73.7*	2.2	18.9
CCS(=O)(=O)c1ccc(S(=O)(=O)CC)s1	-1.5	26.1	/
CCO[C@H]1OC(C(=O)Nc2ccccc2)=C[C@@H](c2cn(C(C)=O)c3ccccc23)[C@@H]1CCCO	/	-11.8	/
Cc1cc(C)n(CCc2nc(-c3ccco3)cs2)n1	/	-6.2	/
Cc1cccc(NC(=O)c2ccccc2Br)n1	63.2*	6.8	20.3
CCOC(=O)CSC1=C(C#N)C(c2ccc(F)cc2)C(C(C)=O)=C(C)N1 (configuration not stated)	73.0*	-12.4	13.6
O=C(Cc1ccccc1)N1CCN(C/C=C/c2ccccc2)CC1	-81.8	29.7	/
Cc1cc(C)cc(NC(=O)C2CCCN(c3nc(C)cc(C)n3)C2)c1 (configuration not stated)	70.4*	-20.3	44.0
CC1(C(=O)N(c2ccccc2)C(C(=O)NC2CCCC2)c2ccccn2)CC(=O)N=C2C=CC=CN21 (configuration not stated)	-30.5	19.3	/
COc1ccc(-n2nc(C(=O)NCc3ccco3)c3c4ccccc4n(C)c3c2=O)cc1Cl	71.2*	14.2	8.5
CCCCC(=O)Nc1ccc(C(=O)NNC(=O)c2ccccc2Br)cc1	/	5.8	/
SMILES	HIV RNase H inh-1	RmlCD inh mix	HIV RNase H inh-2
CCC1CCc2c(sc(NC(=O)c3ccco3)c2C(N)=O)C1 (configuration not stated)	/	-2.9	/
O=c1cc(CN2CCN(c3ccccc3)CC2)c2c(ccc3ccccc32)o1	4.1	11.0	/
CC1(O)c2ccccc2C(=O)N1Cc1ccccc1 (configuration not stated)	-10.4	-16.1	/
CCCCCn1c(=O)c(C(=O)NCc2ccncc2)c(O)c2ccccc21	82.7*	4.0	56.8*
CC1CC(C)(C)NC(=O)O1 (configuration not stated)	-5.6	4.8	/
COC(=O)c1cc(OC)c(OC)cc1NC(=O)c1ccoc1C	-0.3	1.2	/
CCCCn1c(SCc2ccc(Cl)cc2)nc2c1c(=O)[nH]c(=O)n2C	54.4*	-14.7	0.9
O=C(CSc1cn(Cc2ccccc2)c2ccccc12)N1CCOCC1	/	6.6	/
CCn1c(SCC(=O)Nc2ccc3c(c2)c2ccccc2n3CC)nnc1-c1ccco1	100.2*	/	10.9
CCOCCc1nnc(NC(=O)COC)s1	-3.8	0.0	/
Cc1ccccc1OCc1nc(-c2ccc(NC(=O)c3ccco3)cc2)no1	26.3	4.4	/
O=C(Nc1nc(-c2cc3ccccc3oc2=O)cs1)c1ccco1	-1.4	-49.4	/
CCN1CCN(Cc2c(O)c(Cl)cc3c(C)cc(=O)oc23)CC1	1.0	?	/
O=c1cc(CN2CCN(c3ccccc3)CC2)c2cc(O)c(-c3ccccc3)cc2o1	72.9*	3.7	68.9*
OCCn1c(CSc2nnc(-c3ccco3)n2-c2ccccc2)nc2ccc(Cl)cc21	79.6*	-2.5	1.1
CC(=O)c1c(C(C)=O)c(C)n(-c2ccc(C)c(NC(=O)c3ccccc3Cl)c2)c1C	/	-11.8	/

Screening results (PubChem)
